Each structure is given as a SMILES string. Inconclusive results are not listed. Activity calls are given as the source filed them. Unless noted, calls come from the whole dose curve; as a rule, active = well fitted curve in the direction sought with a large enough effect in the repeat runs; inconclusive = weak or mixed curves; inactive = no such curve, though single readings can be large; an effect the other way counts as inactive or inconclusive.

The nature of assay [1]: qHTS assay to identify small molecule antagonists of the estrogen receptor alpha (ER-alpha) signaling pathway using the BG1 cell line in the presence of 0.1 nM 17-beta-estradiol - cell viability counter screen (AID 1259241). Note: nearly all actives have a fitted effect of over 40% in size. Put shortly:
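The cell line endogenously expresses full-length ER-alpha and carries four EREs driving luciferase. Cells are cultured 5 days hormone-free, treated 22 hr with compounds and 0.1 nM estradiol, then viability is read by fluorescence.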
For orientation: qHTS replaces the single test concentration by a dilution series.

Assay [2] can be described thus: qHTS assay to identify small molecule antagonists of the androgen receptor (AR) signaling pathway using the MDA cell line in the presence of 0.5 nM R1881 - cell viability counter screen (AID 1259242). Note: nearly all actives have a fitted effect of over 45% in size. In outline: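 Concentration-response screen of compounds for toxicity in MDA-kb2 reporter cells: 16 hr at 37C with 0.5 nM R1881, endpoint live-cell protease fluorescence measured in the reporter wells.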

For assay [3], the target named is Estrogen receptor (Homo sapiens) (UniProt P03372). In words: qHTS assay to identify small molecule antagonists of the estrogen receptor alpha (ER-alpha) signaling pathway using the BG1 cell line in the presence of 0.1 nM 17-beta-estradiol (AID 1259244). Note: nearly all actives have a fitted effect of over 50% in size. In outline:
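Compounds were tested against 0.1 nM (final) 17beta-estradiol in VM7Luc4E2 cells, which express full-length ER-alpha and an ERE-luciferase reporter; luminescence was recorded following 22 h exposure.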

The nature of assay [4]: qHTS assay to identify small molecule HDAC inhibitors (AID 1259364). Note: potency is the fitted concentration of half-maximal effect.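 Note: wild-type HCT-116 cells with endogenous class I/II HDAC activity; nearly all actives have a fitted effect of over 45% in size.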 In outline:
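Screening used wild-type human colon HCT-116 cells incubated overnight, dosed with compounds for 2 hours, and assayed with a homogeneous luminogenic HDAC I/II reagent for 30 minutes at room temperature.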

Assay [5] is described as follows: qHTS assay to identify small molecule HDAC inhibitors - cell viability counter screen (AID 1259365). Note: series mostly up to about 92 µM; nearly all actives have a fitted effect of over 50% in size. In outline:
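Viability readout: CellTiter-Glo luminescence. Wild-type HCT-116 cells, 2hr compound treatment following overnight attachment at 37 C.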

Assay [6] in a line: qHTS assay to identify small molecule agonists of the sonic hedgehog signaling (Shh) pathway - cell viability counter screen (AID 1259366). Note: nearly all actives have a fitted effect of over 50% in size. Note: potency is the fitted concentration of half-maximal effect. In outline: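 Viability measured fluorometrically (CellTiter-Fluor, 1hr, 37C) in 3T3 Gli1-Luc reporter cells after 23hr compound exposure within a 24hr incubation at 37C/5% CO2.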
The nature of assay [7]: qHTS assay to identify small molecule antagonists of the sonic hedgehog signaling (Shh) pathway - cell viability counter screen (AID 1259367). Note: nearly all actives have a fitted effect of over 55% in size. Put shortly:
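Viability was read by CellTiter-Fluor fluorescence in the same wells, reagent added 23 hr into compound treatment and incubated 1 hr at 37C. The 3T3 Gli1-Luc reporter cells (2,000/well) received conditioned medium after compound and ran 24 hr.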

Assay [8] in a line: qHTS assay to identify small molecule agonists of the sonic hedgehog signaling (Shh) pathway (AID 1259368; calls by dose curve;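 note: NIH/3T3-derived 3T3Gli1-Luc cells carrying a stable Gli1-driven firefly luciferase reporter; series mostly up to about 92 µM; nearly all actives have a fitted effect of over 15% in size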). In outline: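 Hedgehog pathway agonism scored by increased firefly luciferase luminescence in 3T3Gli1-Luc cells treated 24 hr at 37 C; detection used a 30 min room-temperature reagent incubation.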

Estrogen receptor (Homo sapiens), sequence (P03372 whole entry, looked up): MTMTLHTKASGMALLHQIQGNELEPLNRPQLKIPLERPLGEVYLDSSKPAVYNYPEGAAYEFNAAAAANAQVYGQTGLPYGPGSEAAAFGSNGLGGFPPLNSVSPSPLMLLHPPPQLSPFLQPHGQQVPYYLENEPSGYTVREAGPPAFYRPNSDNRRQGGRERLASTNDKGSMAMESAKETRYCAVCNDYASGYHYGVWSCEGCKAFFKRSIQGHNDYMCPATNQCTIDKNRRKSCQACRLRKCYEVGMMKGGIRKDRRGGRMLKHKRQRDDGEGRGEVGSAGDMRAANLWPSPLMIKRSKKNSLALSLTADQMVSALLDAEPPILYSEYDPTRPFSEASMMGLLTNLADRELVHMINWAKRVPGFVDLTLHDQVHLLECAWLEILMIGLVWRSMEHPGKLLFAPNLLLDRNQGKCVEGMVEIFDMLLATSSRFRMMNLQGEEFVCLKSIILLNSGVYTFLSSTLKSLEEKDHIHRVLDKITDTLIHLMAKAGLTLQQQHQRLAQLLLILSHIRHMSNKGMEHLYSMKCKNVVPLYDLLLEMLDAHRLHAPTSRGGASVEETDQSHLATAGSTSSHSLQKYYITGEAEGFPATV

As for `CC(=O)c1cc2ccccc2s1`, the Potency entry in assay [1], in assay [2], in assay [3], in assay [4], in assay [5] and in assay [6] was “inactive” each time. Further, the Potency entry in assay [7] and in assay [8] was “inactive” each time.
For `O=Cc1c2ccccc2c(Cl)c2ccccc12`, the Potency entry in assay [1], in assay [2], in assay [3], in assay [4], in assay [5] and in assay [6] was “inactive” throughout. For the same molecule, the Potency entry in assay [7] and in assay [8] was “inactive” each time.
As for `CCCCC(CC)COP(=O)(O)O` (stereo not given), the Potency entry in assay [1], in assay [2], in assay [3], in assay [4], in assay [5] and in assay [6] was “inactive” in each case. The Potency result in assay [7] and in assay [8] was “inactive” in each case.
Consider `N#CCCN(CCO)CCO`, for which the Potency result in assay [1], in assay [2], in assay [3], in assay [4], in assay [5] and in assay [6] was “inactive” in each case. Moreover, the Potency entry in assay [7] and in assay [8] was “inactive” in each case.
With `O=C(O)CCCCCCCCCCCBr`, the Potency result in assay [1], in assay [2], in assay [3], in assay [5], in assay [6] and in assay [7] was “inactive” each time. Besides, the Potency result in assay [8] was “inactive”. Moreover, the Potency in assay [4] was 24.4 µM (active).
For the molecule `FC(F)(F)c1ccccc1Cl`, the Potency entry in assay [1], in assay [2], in assay [3], in assay [4], in assay [5] and in assay [6] was “inactive” each time. In addition, the Potency entry in assay [7] and in assay [8] was “inactive” in each case.
For the molecule `CN(C)CCC=C1c2ccccc2C=Cc2ccccc21`, the Potency entry in assay [1], in assay [2], in assay [3], in assay [5], in assay [6] and in assay [7] was “inactive” throughout. Further, the Potency entry in assay [8] was “inactive”.
Take `CCOC(=O)c1ccccc1C(=C1C=C(Br)C(=O)C(Br)=C1)c1cc(Br)c(O)c(Br)c1`: the Potency entry in assay [1], in assay [2], in assay [3], in assay [4], in assay [5] and in assay [6] was “inactive” each time. Further, the Potency entry in assay [7] and in assay [8] was “inactive” in each case.
In the case of `CCc1ccccc1`, the Potency result in assay [1], in assay [2], in assay [3], in assay [4], in assay [5] and in assay [6] was “inactive” in each case. In addition, the Potency result in assay [7] and in assay [8] was “inactive” each time.
For the molecule `CCC(C)(C)OC`, the Potency entry in assay [1], in assay [2], in assay [3], in assay [4], in assay [5] and in assay [6] was “inactive” in each case. Besides, the Potency entry in assay [7] and in assay [8] was “inactive” in each case.
Take `CCC(C)COC(=O)CC(C)C` (stereo not given): the Potency result in assay [1], in assay [2], in assay [3], in assay [4], in assay [5] and in assay [6] was “inactive” in each case. Also, the Potency result in assay [7] and in assay [8] was “inactive” in each case.
`CCOC(=O)c1ccc(I)cc1`: the Potency result in assay [1], in assay [2], in assay [3], in assay [4], in assay [5] and in assay [6] was “inactive” each time. The Potency entry in assay [7] and in assay [8] was “inactive” in each case.
With `C=CC(=O)[O-].C=CC(=O)[O-].[Zn+2]`, the Potency entry in assay [1], in assay [2], in assay [3], in assay [4], in assay [5] and in assay [8] was “inactive” throughout. Moreover, in assay [6], the Potency is 53.2 µM (active).
As to `Cc1ccc(C(C)(C)O)cc1`, the Potency entry in assay [1], in assay [2], in assay [3], in assay [4], in assay [5] and in assay [6] was “inactive” throughout. Also, the Potency entry in assay [7] and in assay [8] was “inactive” in each case.
Take `O=C(CCc1ccc(O)cc1)c1c(O)cc(O)cc1O`: the Potency result in assay [1], in assay [2], in assay [3], in assay [5], in assay [6] and in assay [7] was “inactive” throughout. Besides, in assay [8], the Potency entry was “inactive”.
As for `CC(CO)CO`, the Potency entry in assay [1], in assay [2], in assay [3], in assay [4], in assay [5] and in assay [6] was “inactive” throughout. For the same molecule, the Potency result in assay [7] and in assay [8] was “inactive” each time.

The values above are taken from PubChem BioAssay (Tox21).
